Results filed as inconclusive are left out. The source made the active and inactive calls. The calls were made as follows: active = hit-call score of the fitted dose curve at least 0.9, where 1 is the maximum; inconclusive = response in the unintended direction; inactive = score below 0.9.
Molecular target: human Dopamine Transporter (DAT), SLC6A3 (gene 6531) (UniProt Q01959)
Experiment: NVS_TR_hDAT: NovaScreen (NVS) Transporter Assay for human Dopamine Transporter (DAT) (AID 2283374);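 also: activity means loss of bound radioligand signal relative to DMSO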
Summary of the method: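 Test chemicals were first screened in duplicate at 25 uM, with actives retested as concentration series. Displacement of a specific radioligand from cell-free human dopamine transporter was measured after 1 h by filtration and scintillation counting.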

Sequence of human Dopamine Transporter (DAT), SLC6A3 (gene 6531) (Q01959 whole entry, looked up): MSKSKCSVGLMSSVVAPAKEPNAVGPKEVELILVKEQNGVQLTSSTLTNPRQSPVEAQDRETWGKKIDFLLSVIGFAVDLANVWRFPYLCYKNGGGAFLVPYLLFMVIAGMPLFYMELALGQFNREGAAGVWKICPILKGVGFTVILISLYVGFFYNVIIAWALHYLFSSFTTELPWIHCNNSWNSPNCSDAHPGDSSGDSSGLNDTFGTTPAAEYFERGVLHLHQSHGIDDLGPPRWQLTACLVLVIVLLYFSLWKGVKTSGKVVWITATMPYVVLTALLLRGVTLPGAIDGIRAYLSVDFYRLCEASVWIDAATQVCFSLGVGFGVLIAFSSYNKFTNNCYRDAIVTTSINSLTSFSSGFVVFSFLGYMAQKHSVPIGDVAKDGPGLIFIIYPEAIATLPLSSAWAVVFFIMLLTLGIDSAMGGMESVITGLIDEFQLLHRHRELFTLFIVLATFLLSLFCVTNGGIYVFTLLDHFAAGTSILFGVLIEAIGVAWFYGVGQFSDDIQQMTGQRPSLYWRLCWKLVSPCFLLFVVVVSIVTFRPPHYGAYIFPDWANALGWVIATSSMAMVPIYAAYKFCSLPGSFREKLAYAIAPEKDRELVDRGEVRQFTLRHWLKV

| Compound | AC50 | outcome |
| --- | --- | --- |
| Cc1cc(C)c(C(=O)P(=O)(c2ccccc2)c2ccccc2)c(C)c1 | 13.6 µM (active) | – |
| CC(C)(C)c1ccccc1OP(=O)(Oc1ccccc1)Oc1ccccc1 | 9.69 µM (active) | – |
| CC(=O)c1ccc(-c2ccccc2)cc1 | 10.9 µM (active) | – |
| Clc1ccc(Oc2ccccc2)cc1 | – | inactive |

Molecular target: Norway rat Vesicular Monoamine Transporter (VMAT2), neurotransmitter transporter, Slc18a2 (gene 25549) (UniProt Q01827)
Sequence (Q01827 whole entry, looked up): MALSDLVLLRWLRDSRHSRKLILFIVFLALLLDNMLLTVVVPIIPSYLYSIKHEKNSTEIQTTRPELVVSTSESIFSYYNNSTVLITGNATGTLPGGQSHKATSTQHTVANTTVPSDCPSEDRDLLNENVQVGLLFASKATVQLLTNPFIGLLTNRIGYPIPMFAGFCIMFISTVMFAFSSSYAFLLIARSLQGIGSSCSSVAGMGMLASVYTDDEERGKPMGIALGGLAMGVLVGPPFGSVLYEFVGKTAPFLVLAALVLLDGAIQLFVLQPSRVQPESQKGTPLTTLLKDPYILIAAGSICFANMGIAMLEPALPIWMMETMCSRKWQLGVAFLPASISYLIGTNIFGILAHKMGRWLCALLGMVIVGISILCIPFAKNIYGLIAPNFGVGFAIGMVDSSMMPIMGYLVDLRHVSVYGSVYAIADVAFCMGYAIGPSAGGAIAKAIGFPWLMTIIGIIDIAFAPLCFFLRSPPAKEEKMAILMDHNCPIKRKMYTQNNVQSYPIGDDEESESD
Experiment: NVS_TR_rVMAT2: NovaScreen (NVS) Transporter Assay for Norway rat Vesicular Monoamine Transporter (VMAT2), neurotransmitter transporter (AID 2283376);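 also: actives lower the bound radioligand signal below the DMSO level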
Summary of the method: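 Tissue: rat forebrain extract. Format: competitive radioligand binding, cell-free. Timepoint: 1 h. Readout: filter radiodetection/scintillation. Screen: 25 uM in duplicate, then concentration series for actives. Baseline: DMSO.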

| Compound | outcome |
| --- | --- |
| O=P(OCC(Br)CBr)(OCC(Br)CBr)OCC(Br)CBr (stereo unspecified) | inactive |
| Cn1[nH]nnc1=S | inactive |
| O=C(O)C(Cl)Cl | inactive |
| CC(Cc1ccc(OCC(=O)O)cc1)NCC(O)c1csc(C(F)(F)F)n1 (stereo unspecified) | inactive |
| OCC1CO1 (stereo unspecified) | inactive |
| N#C/C=C/c1ccccc1 | inactive |
| Oc1ccc(I)cc1 | inactive |

Molecular target: human Norepinephrine Transporter (NET), SLC6A2 (gene 6530) (UniProt P23975)
Sequence (P23975 whole entry, looked up): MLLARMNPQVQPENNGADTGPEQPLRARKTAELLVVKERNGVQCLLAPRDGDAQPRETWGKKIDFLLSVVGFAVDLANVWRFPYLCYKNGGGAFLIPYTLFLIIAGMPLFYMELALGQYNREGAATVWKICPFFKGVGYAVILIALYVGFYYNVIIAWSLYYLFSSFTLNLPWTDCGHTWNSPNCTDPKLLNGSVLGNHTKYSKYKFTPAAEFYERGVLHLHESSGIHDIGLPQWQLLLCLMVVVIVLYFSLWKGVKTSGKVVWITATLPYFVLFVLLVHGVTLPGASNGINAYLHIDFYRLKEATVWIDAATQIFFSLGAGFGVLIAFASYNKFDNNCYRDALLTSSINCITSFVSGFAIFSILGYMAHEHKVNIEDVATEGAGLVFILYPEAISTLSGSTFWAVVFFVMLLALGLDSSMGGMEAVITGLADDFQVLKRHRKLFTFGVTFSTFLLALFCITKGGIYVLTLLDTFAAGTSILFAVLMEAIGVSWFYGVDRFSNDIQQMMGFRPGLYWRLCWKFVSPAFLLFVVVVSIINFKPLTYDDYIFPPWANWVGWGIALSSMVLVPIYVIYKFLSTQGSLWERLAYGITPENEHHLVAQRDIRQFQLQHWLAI
Experiment: NVS_TR_hNET: NovaScreen (NVS) Transporter Assay for human Norepinephrine Transporter (NET) (AID 2283377);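 also: cell-free membrane protein extracted from CHO cells expressing human NET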;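 as to AC50: displacement of radioligand from human NET seen as loss of scintillation signal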
Summary of the method: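 Scintillation counts of filter-retained radioligand served as the readout, taken 1 h post-dosing in a cell-free CHO-derived system. Test chemicals ran first at 25 uM in duplicate; confirmed hits were retested across concentrations.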

| Compound | AC50 | outcome |
| --- | --- | --- |
| Cc1ccc2c(c1N)C(=O)c1ccccc1C2=O | 12.2 µM (active) | – |
| Cc1cc(C)c(C(=O)P(=O)(c2ccccc2)c2ccccc2)c(C)c1 | – | inactive |
| Oc1ccccc1Br | – | inactive |
| CCC1(c2ccccc2)C(=O)N=C(O)NC1=O (stereo unspecified) | – | inactive |
| N#Cc1c(-c2ccc(Cl)cc2)[nH]c(C(F)(F)F)c1Br | 16.4 µM (active) | – |
| Oc1ccc(I)cc1 | 19.8 µM (active) | – |

Molecular target: mouse Estrogen Receptor alpha (Era), Esr1 (gene 13982) (UniProt P19785)
Sequence (P19785 whole entry, looked up): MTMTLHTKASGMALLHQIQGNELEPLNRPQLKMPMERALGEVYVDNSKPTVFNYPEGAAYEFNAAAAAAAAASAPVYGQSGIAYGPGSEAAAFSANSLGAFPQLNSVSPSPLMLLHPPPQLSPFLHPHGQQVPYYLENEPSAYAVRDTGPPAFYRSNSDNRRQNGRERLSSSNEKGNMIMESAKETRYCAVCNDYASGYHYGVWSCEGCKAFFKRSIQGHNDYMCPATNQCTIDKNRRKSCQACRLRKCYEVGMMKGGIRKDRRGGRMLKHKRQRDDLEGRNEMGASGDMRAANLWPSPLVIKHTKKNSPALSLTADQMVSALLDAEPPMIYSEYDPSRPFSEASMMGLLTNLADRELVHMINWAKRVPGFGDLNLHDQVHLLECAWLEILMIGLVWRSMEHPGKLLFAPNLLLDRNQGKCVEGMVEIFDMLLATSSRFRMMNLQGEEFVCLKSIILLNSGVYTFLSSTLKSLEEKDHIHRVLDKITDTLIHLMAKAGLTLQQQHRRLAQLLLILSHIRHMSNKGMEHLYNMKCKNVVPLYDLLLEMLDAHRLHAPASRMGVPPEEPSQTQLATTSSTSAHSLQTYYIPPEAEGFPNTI
Experiment: NVS_NR_mERa: NovaScreen (NVS) Nuclear Receptor Binding Assay for mouse Estrogen Receptor alpha (Era) (AID 2283378);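 also: hit means loss of bound radioligand signal relative to DMSO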
Summary of the method: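 Cell-free radioligand binding with extracted mouse Era protein; competitive displacement of radiolabelled ligand, read by filter-based scintillation counting 18 hours after dosing. Loss of signal versus DMSO baseline taken as binding; single screening concentration 25 uM, actives followed in concentration series.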

| Compound | outcome |
| --- | --- |
| CC(Cl)(Cl)C(=O)O | inactive |
| c1nc[nH]n1 | inactive |
| O=P1(N(CCCl)CCCl)NCCCO1 (stereo unspecified) | inactive |
| CCCN(CCC)c1c([N+](=O)[O-])cc(C(C)C)cc1[N+](=O)[O-] | inactive |
| ClC(Cl)(Cl)c1ccccc1 | inactive |
| CO/N=C(/C(=O)OC)c1ccccc1COc1ccccc1C | inactive |
| CCCCc1ccc(O)cc1 | inactive |
| CCOP(=S)(Oc1ccc([N+](=O)[O-])cc1)c1ccccc1 (stereo unspecified) | inactive |
| O=[N+]([O-])c1ccccc1 | inactive |

Source: PubChem BioAssay (EPA / NIEHS)
